In all, about 300,000 compounds went through this assay and about 5,200 (1.7%) were called active.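 The calls were made as follows: active = mean replicate activation of at least 50% with a set share of replicates each reaching 50%; inconclusive = only one of those two conditions met; inactive = mean below 50% and too few replicates reaching it.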 Shown is part of a subset that was picked to be rich in actives.

Activation data for 28 compounds are collected here from PubChem BioAssay AID504408 (Broad Institute, 2011).

This experiment in a line: HSF-1 activators, primary screen, NIH3T3-HGL cells, MG132 stress, luminescence, single point (AID 504408).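 Also: 0% = median of the neutral control wells and 100% = twice that signal.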 The conditions noted are these: NIH3T3-HGL HSF-1 luciferase reporter, MG132, 8 h; at 9 µM; stronger effect = higher value; 100% = twice DMSO control signal.
As to `FC(F)(F)c1ccc2c3n(nc2c1)CCN=C3c1ccc(Cl)cc1`, the activation is -14.8% (inactive).
Next, `CCOc1ccc(S(=O)(=O)Nc2ccc(C(=O)NCCCN3CCCC3=O)cc2)cc1`: 4.33% (inactive).
Consider `CC(=NCc1ccc2c(c1)OCO2)C1=C(O)c2ccccc2C1=O`, for which the activation is 33.7% (inactive).
Turning to `COC(=O)c1sc(NC(=O)c2csc3c2CCCC3)nc1C`, the activation was 30.2% (inactive).
Under `Cc1nnnn1/C(=C\c1ccccc1)C(=O)OCC(=O)N1CC2(C)CC1CC(C)(C)C2` (stereo not drawn) stands 82.4% (active); under `O=C(NCCS(=O)(=O)N1CCN(c2ccccc2)CC1)c1ccco1`, 4.49% (inactive); under `O=c1[nH]c(CSc2ncc(-c3ccc(F)cc3)n2Cc2ccco2)nc2ccccc12`, 41.8% (inactive).
Next, `Cc1ccc(NS(=O)(=O)c2ccc(C(=O)NCCCN3CCOCC3)cc2)cc1`: -3.65% (inactive); `Cc1ccc(C(=O)/C=C/Nc2ccc(S(=O)(=O)Nc3onc(C)c3C)cc2)cc1`: 2.18% (inactive).
Next, `Cc1ccc(S(=O)(=O)NCCC(=O)OCC(=O)N(C)c2ccccc2)cc1`: 2.24% (inactive).
For the compound `CCOc1cc(/C=C2\SC(N3CCCCC3)=NC2=O)ccc1O`, the activation is 34.2% (inactive).
Under `CCOC(=O)c1cnc(-c2ccccc2)nc1Oc1ccc(C)cc1` stands 88.3% (active); under `Cc1cc(=O)oc2c(C)c(OCC(=O)NCCc3ccc(S(N)(=O)=O)cc3)ccc12`, -4.95% (inactive); under `CCOc1ccc(NS(=O)(=O)c2ccc(C(=O)NCC(c3ccccc3OC)N3CCCC3)cc2)cc1` (stereo not drawn), -2.02% (inactive).
For `CC(=O)Nc1ccc(/C=C/C(=O)c2ccccc2)cc1`, the activation is 30.2% (inactive).
With `O=C(O)CN1CCN(C(c2ccccc2)c2ccccc2)CC1`, the activation was -26.6% (inactive).
Next, `CCOc1ccc2nc(C(=O)N3CCCC(C)C3)sc2c1` (stereo not drawn): 76.7% (active); `Cc1ccc(-n2ncc3c(=O)[nH]cnc32)c(C)c1`: -3.73% (inactive).
Next, `CS(=O)(=O)N(CC(=O)N1CCc2ccccc2C1)c1ccc(Br)cc1`: -4.09% (inactive); `COc1ccc(N2CCN(C(=O)COC(=O)c3cccc(S(=O)(=O)Nc4ccccc4OC)c3)CC2)cc1`: 5.51% (inactive).
On to `O=C(NNC(=O)c1ccc(Cl)cc1Cl)c1cccs1`, for which the activation is 25.3% (inactive).
Under `N#CC(=C1SC=CS1)c1nc(-c2ccccc2)cs1` stands 44.5% (inactive).
Turning to `N#Cc1cccc(NC(=O)COC(=O)c2ccccc2C(=O)c2ccc(Cl)c([N+](=O)[O-])c2)c1`, the activation was 241% (active).
Next, `CC(=O)Nc1ccc(N2C(=O)C3C4C=CC(CC4)C3C2=O)cc1` (stereo not drawn): 6.25% (inactive).
Next, `CCOc1ccc(S(=O)(=O)NCCC(=O)N2CCCCCCC2)cc1`: 4.97% (inactive); `O=C(NC1CCCC1)c1ccc(Br)s1`: 7.08% (inactive).
Next, `Nc1ccccc1/C=N\N=C/c1ccccc1N`: 1.94% (inactive); `CCOC(=O)CNC(=O)CSc1nnc(COc2ccc(Cl)cc2)n1CC`: 52.7% (active).
